Marburg entry inh: qHTS for inhibitors of binding or entry into cells for Marburg Virus. Marburg virus pseudotyped entry inhibition, cell reporter. Potency, µM (series often up to 37.8 µM), for the others: at the highest dose activity change, negative = inhibition, actives largely listed as inhibitors. 300,000 compounds, 1.8% hits. AID 540276, 2011; calls by dose curve; tested in HEK293 cells
FMDV inh: High Throughput Screening for Foot and Mouth Disease Virus Antivirals. AID 1159524, 2015. Potency, µM (top dose mostly 57.9 µM), without a hit: at the top dose activity change, negative = inhibition, usual class: inhibitors. 410,000 compounds, 1.2% hits. FMDV antiviral cell-based qHTS; calls by dose curve; tested in HEK293T cells; further: read-out not given here; nearly all actives have a fitted effect of over 45% in size
LASV entry inh: qHTS for Inhibitors of binding or entry into cells for Lassa Virus | AID 540256, 2011 | 300,000 compounds, 1.2% hits | Lassa virus pseudotype entry inhibition, cell reporter | Potency, µM (doses to about 37.9 µM), without a hit: at the top dose activity change, negative = inhibition, most hits filed as inhibitors; calls by dose curve; tested in HEK293 cells; further: nearly all actives have a fitted effect of over 50% in size
Sm TGR inh: qHTS Assay for the Inhibitors of Schistosoma Mansoni Peroxiredoxins. purified TGR, DTNB reduction, TNB absorbance 405 nm. Schistosoma mansoni thioredoxin glutathione reductase (TGR), Q962Y6. 360,000 compounds, 3% hits. Potency, µM (highest dose often 114 µM), inactives show at the highest dose activity change, negative = inhibition, usual class: inhibitors; active means well fitted inhibition curve with a large enough effect; inconclusive means small, poorly fitted or top-dose-only effect; inactive means no such curve, though single readings can be large or run the other way; further: nearly all actives have a fitted effect of over 60% in size
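TGR 20 nM + NADPH 100 uM (dispensed conc.), cpd preinc 15 min RT; start with NADPH (500 uM addition) then DTNB (15 mM addition). Kinetic TNB absorbance, 405 nm filter. Four-parameter Hill fit across titration.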
VACV Venus inh: qHTS for Stage-Specific Inhibitors of Vaccinia Orthopoxvirus: Venus Reporter Primary qHTS; Vaccinia virus Venus reporter expression, fluorescence; Potency, µM (titrated, usually from 36.5 µM), for the others: top-dose activity change, negative = inhibition, hits mostly inhibitors; 330,000 compounds, 0.46% hits; AID 720580, 2013; calls by dose curve; tested in A549 cells; further: nearly all actives have a fitted effect of over 30% in size
Vaccinia mCherry: qHTS for Stage-Specific Inhibitors of Vaccinia Orthopoxvirus: mCherry Reporter Primary qHTS. Vaccinia virus mCherry reporter infection, fluorescence. Potency, µM (series often up to 36.5 µM), inactives show at the highest dose activity change, negative = inhibition, usual class: inhibitors. 310,000 compounds, 0.63% hits. AID 720579, 2013; calls by dose curve; tested in A549 cells; further: nearly all actives have a fitted effect of over 35% in size
* hit, by the source's call; i = inactive; ? = inconclusive; · = no result given; ! = a repeat was not active; [ ] = remark or other dose. Sampled rows, rich in hits. Any-hit rate of the full collection: about 5.4%. On the % scale 0 is the no-effect control and ±100 the full control effect; potency means the concentration at half of the fitted maximal effect.

SMILES	Marburg entry inh	FMDV inh	LASV entry inh	Sm TGR inh	VACV Venus inh	Vaccinia mCherry
OC1(c2cccnc2)CCN(Cc2ccc3c(c2)CN(Cc2cc4ccccc4s2)CCO3)CC1	·	?	·	·	-21.3%	-24.2%
COc1cc(NC(=O)c2cccc3c(-c4cccnc4)coc23)cc(OC)c1OC	·	12.6µM*	·	·	?	?
CCOc1ccccc1CNc1ccc(O)cc1	?	12.5%	?	·	5.1%	?
CC(=O)c1cccc(NC(=O)c2ccc(CN3CCc4ccccc4C3)cc2)c1	·	?	·	-21.2%	·	·
CCC(C)Sc1cccc(-c2nc3cc(C)ccn3c2NC2CCCCC2)c1 (configuration not stated)	·	?	·	·	?	7.94µM*!
COc1ccccc1-c1ccc(C(=O)NCCN2CCOCC2)c(N2CCN(c3ccccc3F)CC2)n1	·	1.6%	·	·	-5.6%	-19.8%
CN(C)CCNC(=O)c1ccc2c(=O)n(Cc3ccc(Cl)cc3)c(=S)[nH]c2c1	?	-9.5%	?	44.7µM*	-21.5%	-10.3%
Cc1cccc(-n2c(C)c(-c3ccccc3)[nH]c2=S)c1	-0.6%	-15.6%	-5.1%	-12.0%	-15.5%	-16.9%
Cc1cc(CNC(=S)Nc2ccc(Br)cc2Cl)nn1C	·	51.9%	·	7.94µM*	·	·
Cc1cccc(C)c1NC(=O)CCS(=O)(=O)c1cccc2nonc12	?	-3.9%	-2.7%[46.1 µM]	-0.8%	6.1%	-10.3%
CCOC(=O)c1cc(C)n(CC2CCC(C(=O)Nc3ccc(OC)cc3)CC2)c1C (configuration not stated)	·	?	-12.9%[46.1 µM]	-9.7%	?	-22.8%
N[C@H](Cc1ccc(O)c(O)c1)C(=O)O	15.8µM*	·	·	·	·	·
CCCC(=O)NC(Oc1ccc(Cl)cc1Cl)C(Cl)(Cl)Cl (configuration not stated)	2.8%	·	-17.0%	31.6µM*	-3.9%	-4.8%
O=C(Nc1ccc(Cl)cc1)Nc1nnc(-c2ccncc2)s1	?	?	3.98µM*	-16.0%	-26.0%	-7.9%
Cn1c(N2CCN(c3ccccn3)CC2)nc2c1c(=O)n(Cc1ccccc1Cl)c(=O)n2C	-1.9%	-21.9%	18.0%	·	-11.1%	i
CCOc1ccc(NC(=O)Cn2c(=O)n(Cc3ccc4c(c3)OCO4)c(=O)c3ccc(C(=O)NC4CCCCC4)cc32)cc1	3.9%[46.1 µM]	3.6%	15.3%[46.1 µM]	-10.1%	-22.2%	-8.6%
CCOc1ccc(C2=NC(c3cccs3)=Nc3ccc(C(C)C)cc3N2)cc1	?	56.4%	24.1%[46.1 µM]	0.8%	-23.3%	-15.1%
O=C(c1cc(F)cc(F)c1)N1CCC(c2nc(-c3ccc(S(=O)(=O)N4CCCC4)cc3)no2)CC1	17.5%[46.1 µM]	0.0%	6.2%[46.1 µM]	-2.2%	-21.9%	-14.6%
CCn1nc(-c2ccccc2C)nc2c(=O)n(C)c(=O)nc1-2	·	·	·	·	6.31µM*	5.62µM*
O=[N+]([O-])c1cc(-c2ncccn2)c([N+](=O)[O-])s1	?	39.8µM*	?	0.316µM*	·	·
N#CC1=C2SCC(O)(c3ccccc3)N2C(=O)CC1c1cccs1 (configuration not stated)	0.0326µM*!	?	?	6.1%	·	·
CCOC(=O)CCCCC(=O)c1[nH]c(=O)[nH]c1CSc1nc(C)cc(=O)[nH]1	2.1%	·	-10.2%	2.51µM*	-0.3%	-8.3%
S=C(Nc1ccccc1Cl)N1CCCC(c2ccccc2)=N1	-22.9%[46.1 µM]	-9.0%	-13.5%	3.2%	-11.7%	?
Cc1cc(OCc2nc(-c3cccnc3)no2)c(C)cc1Br	4.3%	-4.3%	14.1%	5.8%	-11.9%	i
COc1ccc(-c2cnnc(N/N=C/c3ccc(O)c(OC)c3)n2)cc1	?	-18.9%	5.8µM*	-6.7%	?	-28.5%
SMILES	Marburg entry inh	FMDV inh	LASV entry inh	Sm TGR inh	VACV Venus inh	Vaccinia mCherry
COC(=O)c1ccc2nc(-c3ccc4c(c3)OCO4)cn2c1	?	0.0%	2µM*	6.7%	-4.2%	-0.6%
Cc1ccccc1-n1c2nc(=O)n(C)c(=O)c-2cc2ccccc21	-11.7%[14.2 µM]	-2.2%	6.2%	-3.7%	5.6%	-18.9%
Cc1ccc(SCC(=O)c2ccc(CC(=O)O)s2)cc1	16.8%[46.1 µM]	17.5%	?	29.9%	4.2%	i
CN1C2CCC1/C(=C/c1cccn1C)C(=O)/C2=C\c1cccn1C	?	?	-28.6%	35.5µM*	99.2%	-15.4%
CCn1c2ccccc2c2cc(NC(=O)COC(=O)Cc3cn4ccsc4n3)ccc21	-8.0%	-12.2%	-1.2%	2.4%	10µM*	·
CC(C(=O)Nc1c2c(cc3c1CCC3)CCC2)N1CCCC1 (configuration not stated)	?	-8.9%	?	16.2%	4.3%	-1.6%
COc1ccc(NC(=O)c2c(C)oc3ccc(O)c(CN4CCCC(C)C4)c23)cc1 (configuration not stated)	?	-15.6%	-14.4%[46.1 µM]	-1.0%	-11.0%	-23.4%
COc1cccc(CN(C(=O)c2cccc(C)c2)C2CCS(=O)(=O)C2)c1 (configuration not stated)	?	-6.1%	-4.3%[46.1 µM]	3.1%	-6.9%	-4.2%
OCCNc1c2ccccc2nc2c(F)c(F)c(F)c(F)c12	?	22.4µM*	?	-25.6%	3.8%	-8.3%
CCC(C)c1ccc(OCc2ccc(C(=O)O)o2)cc1 (configuration not stated)	?	11.2µM*	?	-17.2%	-13.0%	-12.6%
COC(=O)Cc1c(C)c2ccc(OCC(=O)N3CCC(C)CC3)c(C)c2oc1=O	-26.4%	35.5µM*	-5.5%	2.4%	-17.1%	-19.5%
C=CCSc1nc(N)c(C#N)c(-c2ccccc2)c1C#N	0.1%	-7.7%	-25.9%	-14.1%	·	·
Cc1ccc(-c2nc(S(=O)(=O)c3ccc(C)cc3)c(N3CCCCC3)o2)cc1	·	39.4%	?	8.91µM*	-4.3%	-12.9%
CC(=O)OC(C)CS(=O)(=O)c1ccccc1 (configuration not stated)	17.2%[46.1 µM]	2.0%	9.5%	2.0%	7.94µM*	7.94µM*
CCCC1(C)C(C#N)(C#N)C1(C#N)C#N	16.4µM*	·	4.11µM*	·	·	·
Cc1cc(C(=O)COC(=O)c2ccc3c(c2)OCO3)c(C)n1CC1CCCO1 (configuration not stated)	?	81.5%	3.2%	-3.9%	-2.0%	0.7%
CCCNC(=O)c1ccc(CN2CCc3ccccc3C2)cc1	-10.8%	0.0%	7.2%	1.4%	-10.7%	·
Oc1ccc(NCc2ccccc2OCc2ccccc2Cl)cc1	-1.6%[46.1 µM]	2.7%	-15.2%[46.1 µM]	35.5µM*	-5.2%	-0.1%
S=C(Nc1ccc(CN2CCCCC2)cc1)Nc1cccc(Cl)c1Cl	11.2µM*	-3.2%	?	25.1µM*	-13.7%	-3.8%
COc1cccc(C2C(C(=O)Nc3ccccc3)=C(C)Nc3nnnn32)c1OC (configuration not stated)	·	-1.3%	-21.5%[46.1 µM]	0.8%	-12.7%	-14.0%
N[C@@H](Cc1ccc(Oc2ccc(O)cc2)cc1)C(=O)O	-6.1%	·	·	·	·	·
CC(=O)c1cccc(NC(=O)c2cccc3c(-c4cccc(C(N)=O)c4)coc23)c1	·	35.5µM*	·	·	?	?
COC(=O)NCC=Cc1nc(CCCO)co1	-24.0%[14.2 µM]	·	·	·	·	·
